This note sets out measurements from PubChem BioAssay (NCI).

About 83,000 compounds went through this panel and 20% of them were active in at least one assay; those are over-represented in the sample as a whole.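 Plates (96-well) were seeded with cells, treated with compound at one concentration, and incubated for 48 hours before percent growth was determined.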 A number with no mark means an inactive call. Active and inactive are the calls of the source. Rule for the calls: active = growth percent below 10; inactive = the rest.

This experiment deals with BT-549 breast. The experiment is described as follows: NCI-60 one-dose screen, 48 h (100 = growth as untreated, 0 = no growth, -100 = all killed). The following applies: 10 µM unless noted.
Regarding `N#Cc1nc(-c2ccccc2)oc1S(=O)(=O)N1CCCCC1`, the growth was 85.7%. With `COc1ccc(-c2nn3c(-c4ccccc4F)nnc3s2)cc1`, the growth is 50.9%. For `COc1cc(OC)c(C2C(Cl)C(=O)N2Nc2ncnc3ccccc23)cc1OC` (stereo not drawn), the growth was 89.6%.

As to `O=C(CSc1nc2sc3c(c2c(=O)n1-c1ccc(Cl)cc1)CCCC3)N/N=C/c1ccc(F)cc1`, the growth was 116%. Take `Nc1ncc(-c2ccc3ncnc(N4CCc5cc(F)c(Cl)cc54)c3c2)cc1CO`: the growth is -31.1% (active). Turning to `CN(C)CCCOc1c2ccc(Cl)cc2nc2c1oc1ccc(Cl)cc12`, the growth was 45.6%.

On to `NS(=O)(=O)c1ccc(Nc2nc(SCC(=O)c3ccc(Cl)cc3)nc3ccccc23)cc1`, for which the growth is 112%. In the case of `N#Cc1nc(-c2ccccc2)oc1N1CC[C@@H](CO)C1`, the growth is 117%. For the molecule `CC(C)(C)Nc1nc2c(OCCc3ccccc3)cccn2c1-c1ccc(O)cc1`, the growth was 85.4%. Then `N#Cc1c(-c2ccc(Cl)cc2)nc(SCc2ccc(F)cc2)nc1N1CCNCC1`, with 101%; and `Fc1ccc(-c2cc3nc(C(Cl)Cl)nc(-c4ccccc4)n3n2)cc1`, with 46.5%.

As for `COc1cc(/C=C/C(=O)c2ccccc2)ccc1Oc1nc(NCCO)nc(N2CCOCC2)n1`, the growth was 92.4%. As for `O=C(N/N=C/c1ccc[nH]1)c1[nH]c2ccc(Br)cc2c1-c1ccccc1`, the figure is -12.5% (active); as for `CN(C)c1ccc(/C=C2\Cc3c(F)ccc(Br)c3C2=O)cc1`, 117%; as for `CC(C)(C)Nc1nc2c(OCCc3ccccc3)cccn2c1-c1cccc(F)c1`, 11.8%. As for `OC1CCN(CCCOc2c3ccc(Cl)cc3nc3c2oc2ccc(Cl)cc23)CC1`, the growth is 46.6%.

`Fc1ccc(-c2cc3nc(C(Cl)Cl)nc(-c4ccc(Cl)cc4)n3n2)cc1`: the growth is 72.4%. Then `COC(=O)C(Cc1ccccc1)NS(=O)(=O)/N=C1\NC(=O)NC1=C(Cl)Cl` (stereo not drawn), with 95.6%. As to `Nc1cc(-c2c[nH]c3ccccc23)nc2cc(-c3c[nH]c4ccccc34)nn12`, the growth was 84.4%.

Take `O=C(N/N=C/c1ccco1)c1[nH]c2ccc(Br)cc2c1-c1ccccc1`: the growth is -17.1% (active). Take `OC1CCN(CCCOc2c3ccccc3nc3c2oc2ccc(Cl)cc23)CC1`: the growth is 57.1%.

With `CN(C)CCCOc1c2ccc(Cl)cc2nc2c1oc1ccccc12`, the growth is 8.05% (active). As to `Cc1[nH]nc2ncc(C#Cc3cncc(C(=O)Nc4ccc(CN5CCN(C)CC5)c(C(F)(F)F)c4)c3)cc12`, the growth was 64.5%. As for `Cc1sc2c(c1C)c(=O)nc1c(-c3nc(-c4ccc(F)cc4)no3)n[nH]n12`, the growth was 102%. Consider `C#Cc1nc(C2=C(C)C(O)/C(=N/O)C2)cs1` (stereo not drawn), for which the growth is 111%. As for `Cc1ccc(C(=O)Nc2cccc(C(F)(F)F)c2)cc1Nc1nc(-c2cnccn2)nc2c1cnn2C`, the figure is 143%; as for `CN1CCc2c(sc3ncnc(N/N=C/c4ccc(Cl)c(Cl)c4)c23)C1`, 42.2%.

Take `CC(=O)Nc1cc(F)cc(-c2ccc3[nH]cc(-c4ccccc4)c3n2)c1`: the growth is 73.1%. On to `CS(=O)(=O)c1ccc(-n2cc(/C=C/C(=O)c3ccc(NC(=O)CO[N+](=O)[O-])cc3)c(-c3ccc(Cl)cc3)n2)cc1`, for which the growth was 103%. Then `CC(C)(C)Nc1nc2c(OCCc3ccccc3)cccn2c1-c1ccc(Cl)cc1`, with 47.7%; and `N#Cc1nc(-c2ccccc2)oc1S(=O)(=O)N1CCN(CCc2ccccn2)CC1`, with 107%. As to `C#Cc1nc(C2=C(C)C(OC(=O)CCC(=O)O)CC2)cs1` (stereo not drawn), the growth is 102%. For the molecule `O=C(NNc1nc2cc(F)ccc2n2c(CN3CC4(COC4)C3)ccc12)c1cnccn1`, the growth was 36.4%. As to `Cc1cccc(/C=C/c2nn3c(-c4ccco4)nnc3s2)c1`, the growth was 90.8%. In the case of `CCN1C(=S)N(CC)C2C1N=C(SC)N2/N=C/C=C/c1ccccc1[N+](=O)[O-]` (stereo not drawn), the growth is 107%. On to `Nc1cc(-c2c[nH]c3ccc(F)cc23)nc2cc(-c3c[nH]c4ccc(F)cc34)nn12`, for which the growth is 103%. With `Clc1ccc(Cc2nnc3sc(-c4cccnc4)nn23)cc1`, the growth is 95.5%. On to `NS(=O)(=O)c1cccc(Nc2nc(SCC(=O)c3ccc(Br)cc3)nc3ccccc23)c1`, for which the growth is -40.8% (active).
